A selection: hits, their analogues and other compounds. The true share with any hit is near 2.4%.
WRN helicase inh = qHTS for Inhibitors of WRN Helicase. AID 651768, 2012. Potency, µM (highest dose often 114 µM), without a hit: at the highest dose activity change, negative = inhibition, most hits filed as inhibitors. Bifunctional 3'-5' exonuclease/ATP-dependent helicase WRN (Homo sapiens), Q14191. 0.46% of 360,000 active. WRN helicase unwinding, fluorescent forked duplex, kinetic; note: % is set by controls: 0 for no effect and ±100 for the full control effect; nearly all actives have a fitted effect of over 55% in size
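WRN at 20 nM final was preincubated with compound for 15 min at room temperature; reaction started with 100 nM forked duplex oligonucleotide carrying fluorophore and quencher plus 2 mM ATP (final). Unwinding followed kinetically by red fluorescence (ex 525/em 598 nm).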
Pol iota inh = qHTS for Inhibitors of Polymerase Iota; Potency, µM (highest dose often 115 µM), without a hit: at the highest dose activity, negative = inhibition, most hits filed as inhibitors; 1% of 390,000 active; DNA polymerase iota (Homo sapiens), Q9UNA4; Pol iota fluorescent replication assay, 10 min
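Fluorescent replication assay read twice, at 0 min and 10 min after adding 50 nM (final) substrate. Enzyme (10 nM) and compounds were first incubated 15 min at room temperature; enzyme-free buffer wells were negative controls.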
Pol kappa inh = qHTS for Inhibitors of Polymerase Kappa; AID 588579, 2011; Potency, µM (series often up to 107 µM), for the others: at the highest dose activity, negative = inhibition, usual class: inhibitors; 0.53% of 400,000 active; purified Pol kappa, fluorescent DNA synthesis assay, 10 min; note: % is set by controls: 0 for no effect and ±100 for the full control effect
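Readout: fluorescence, taken kinetically at 0 and 10 min. Conditions: 10 nM Pol kappa, 15 min RT compound preincubation, 50 nM substrate final. Controls: enzyme-free buffer wells.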
Pol eta inh = qHTS for Inhibitors of Polymerase Eta; 1.2% of 390,000 active; Potency, µM (highest dose often 114 µM), inactives show at the highest dose activity change, negative = inhibition, usual class: inhibitors; DNA polymerase eta (Homo sapiens), Q9Y253; recombinant Pol eta, fluorescent DNA replication assay; note: % is set by controls: 0 for no effect and ±100 for the full control effect
Target sequence (Q9Y253 whole entry, looked up): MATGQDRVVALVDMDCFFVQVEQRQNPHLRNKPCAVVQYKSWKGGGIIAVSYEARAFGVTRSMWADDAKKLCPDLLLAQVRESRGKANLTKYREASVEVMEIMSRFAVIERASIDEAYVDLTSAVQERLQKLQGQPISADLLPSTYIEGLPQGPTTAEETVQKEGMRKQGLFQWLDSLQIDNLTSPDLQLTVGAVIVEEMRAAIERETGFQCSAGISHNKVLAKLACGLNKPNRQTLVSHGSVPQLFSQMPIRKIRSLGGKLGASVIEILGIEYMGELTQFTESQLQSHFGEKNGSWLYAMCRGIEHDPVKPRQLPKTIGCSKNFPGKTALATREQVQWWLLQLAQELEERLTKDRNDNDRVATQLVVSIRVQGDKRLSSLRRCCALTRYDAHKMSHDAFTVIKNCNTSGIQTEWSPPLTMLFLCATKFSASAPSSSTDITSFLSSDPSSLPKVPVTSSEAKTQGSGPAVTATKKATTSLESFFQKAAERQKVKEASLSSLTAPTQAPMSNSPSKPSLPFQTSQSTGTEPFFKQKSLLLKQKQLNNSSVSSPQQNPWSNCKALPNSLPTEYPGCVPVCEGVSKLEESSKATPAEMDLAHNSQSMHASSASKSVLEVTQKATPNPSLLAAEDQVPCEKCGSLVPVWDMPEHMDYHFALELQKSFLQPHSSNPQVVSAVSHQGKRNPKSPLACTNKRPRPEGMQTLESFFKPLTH
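Pol eta at 10 nM preincubated with compounds 15 min at room temperature; reaction started with fluorescent substrate (50 nM final) and read kinetically at 0 and 10 min.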
POLB inh = qHTS Assay for Inhibitors of DNA Polymerase Beta; Potency, µM (top dose mostly 114 µM), for inactives: top-dose activity change, negative = inhibition, usual class: inhibitors; Pol beta primer extension/strand displacement, fluorescence kinetic; AID 485314, 2010; 1.3% of 340,000 active; P06746; note: % is set by controls: 0 for no effect and ±100 for the full control effect
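10 nM enzyme + cpd, 15 min RT; start with substrate 50 nM final; read 0 min and after 10 min RT. Corrected, normalized data; 4-parameter Hill curve fit.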
FEN1 inh = qHTS Assay for the Inhibitors of Human Flap endonuclease 1 (FEN1). P39748. Recombinant FEN1 flap cleavage, fluorescence, 15 min. Potency, µM (highest dose often 114 µM), without a hit: at the highest dose activity change, negative = inhibition, hits mostly inhibitors. 0.35% of 390,000 active. AID 588795, 2011; note: % is set by controls: 0 for no effect and ±100 for the full control effect; nearly all actives have a fitted effect of over 65% in size
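FEN1 at 10 nM preincubated with compounds 15 min at room temperature, then flap DNA substrate added at 50 nM final. Signal read at 0 and 15 min; concentration-response fitted with four-parameter Hill equation.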
An asterisk follows results filed as active; ? = inconclusive; · = no result shown; [ ] = remark or other dose. Calls come from the whole dose curve; as a rule, active = well fitted curve in the direction sought with a large enough effect; inconclusive = small, poorly fitted or top-dose-only effect, or another doubt; inactive = no such curve, though single readings can be large; an effect the other way counts as inactive or inconclusive. Potency is the fitted concentration of half-maximal effect.

SMILES	WRN helicase inh	Pol iota inh	Pol kappa inh	Pol eta inh	POLB inh	FEN1 inh
CSCc1nc2sc(C(=O)Nc3nc(C)cs3)c(C)c2c(=O)[nH]1	-5%[11.6 µM]	?	-25%	32µM*	-3%	2%
NC(=O)N/N=C/c1ccc(N2CCOCC2)s1	-4%	-6%	-7%	-13%	5%	0%
COc1c(O)cc2c(c1O)[C@@H]1O[C@H](CO)[C@@H](O)[C@H](O)[C@H]1OC2=O	-1%	25%	1%	2%	21%	19%
NC(=O)CC(NC(=O)Cc1cccc2ccccc12)c1ccc(NC2CCCCCC2)c([N+](=O)[O-])c1 (centres undefined)	-3%	?	-8%	0%	22%	-5%
O=C1Nc2ccccc2Oc2cc([N+](=O)[O-])ccc21	-11%[11.6 µM]	-23%	-27%	50µM*	?	-9%
CCN(CC)c1ccc(C=C2C(=O)OC3(CCCC3)OC2=O)cc1	50µM*	-4%	-9%	1%	-1%	-10%
COc1cc(C(=O)Nc2ccc(F)cc2Cl)ccc1OCC(=O)N1CCOCC1	-2%	25%	-7%	5%	·	-1%
O=S(=O)(NCc1ccc(C(F)(F)F)cc1)c1ccc(-n2cnnn2)cc1	1%	2%	0%	-3%	49%	18%
COc1ccc2c(c1)C(c1ccc(N3CCOCC3)cc1)=NNC(c1cccnc1)=N2	6%	7%	-2%	?	6%	5%
COc1ccc(-c2cc(C(=O)N3CCCCCC3)c3ccccc3n2)c(OC)c1	-15%	79µM*	-39%	?	22µM*	-24%
Cc1ccc(S(=O)(=O)Nc2ccc3c(c2)C(=O)N([C@@H](C)CO)C[C@@H](C)[C@@H](CN(C)C(=O)NC2CCCCC2)OCCCC[C@H](C)O3)cc1	10%	·	·	·	·	·
CCCCCCC[n+]1ccc(/C=C/c2c[nH]c3ccccc23)c2ccccc21	·	?	32µM*	·	·	25µM*
O=C1c2ccccc2C(=O)c2c1cccc2N1CCCC1	?	?	-20%	-20%	0%	?
Cc1cccc(NC(=O)c2cc(-c3ccco3)nc3ccccc23)n1	-36%	-6%	-4%	-17%	20%	-5%
Cc1ccc(N=c2ssnc2Cl)cc1	50µM*	?	10%	-5%	2%	-1%
Cc1ccc(NC(=O)CCn2c(=O)c3cccn3c3ccccc32)c(C)c1	4%	89µM*	1%	0%	0%	4%
Cc1ccc(N=C2NC(=O)CS2)cc1	1%	7%	-11%	10%	-24%	-4%
CCOc1cccc(=O)c2c(C)n(Cc3ccccc3)c(C)c12	2%	29%	-10%	-20%	?	18%
CCN(CC)c1ncnc2c1ncn2[C@H]1CN(Cc2ccncc2)C[C@@H](CO)O1	-1%	·	·	·	·	·
Cc1ccc(C2Nc3ccccc3C(=O)N2Cc2ccco2)cc1 (centres undefined)	-3%	-3%	-24%	8%	0%	-10%
CNC(=O)C1CC(=O)N(CCc2ccccc2)C(=Nc2ccc(OC)cc2)S1 (centres undefined)	-1%	33%	-7%	-11%	1%	-9%
Cn1c(=O)c(NCCc2ccccc2)c2c3c(cccc31)C(=O)c1ccccc1-2	40µM*	?	?	?	14µM*	56µM*
COc1cc(-c2noc(-c3ccc(NCc4cccnc4)c([N+](=O)[O-])c3)n2)cc(OC)c1OC	·	9%	-4%	-12%	45µM*	6%
O=C(COC(=O)/C=C/c1ccc2ccccc2n1)NNC(=O)c1ccccc1	-23%	·	·	40µM*	·	·
C[C@@H]1OC(O[C@H]2[C@H](Oc3cc(O)c4c(=O)c(O)c(-c5ccc(O)cc5)oc4c3)O[C@H](CO)[C@@H](O)[C@@H]2O)[C@H](O)[C@H](O)[C@H]1O (some centres undefined)	·	·	8%[60.1 µM]	·	·	·
SMILES	WRN helicase inh	Pol iota inh	Pol kappa inh	Pol eta inh	POLB inh	FEN1 inh
CN(Cc1ccccc1)c1ccc(/C=C/c2nc3ccccc3s2)cc1	·	89µM*	25µM*	·	·	35µM*
O=C(COC(=O)c1ccc(NS(=O)(=O)c2ccc(F)c(F)c2)cc1)NCC1CCCO1 (centres undefined)	-1%	13%	-3%	-1%	?	21%
O=C(Cc1ccc(Cl)cc1)c1ccc(O)cc1	-2%[11.6 µM]	50µM*	-18%	1%	2%	-1%
CCC(=O)N1CCc2cc(S(=O)(=O)CCC(=O)N3CCN(c4ccccc4)CC3)ccc21	2%	16%	0%	-14%	0%	-3%
O=C(O)C1CCN(C(=O)CCc2ccccc2)CC1	-18%	189%	-2%	-17%	50µM*	-5%
O=C(Nc1ccccc1)N1CCN2C(=O)c3ccccc3C12c1ccccc1 (centres undefined)	-5%	-5%	-3%	-11%	29%	1%
Cc1cnc(C(=O)OCC(=O)Nc2ncc(Cl)cc2Cl)cn1	-1%[11.6 µM]	?	-18%	50µM*	·	3%
Cc1ccc(C(=O)OCC(=O)Nc2c(Cl)cc(S(N)(=O)=O)cc2Cl)o1	-4%[11.6 µM]	71µM*	?	4%	?	-12%
COc1cc(NCc2ccccc2)c2ncn(C(C)C)c2c1	4%	61%	-3%	-16%	·	-18%
Nc1nc(=S)c2ncn([C@@H]3O[C@H](CO)[C@@H](O)[C@H]3O)c2[nH]1	7%	-4%	8%	-3%	·	-4%
CCOC(=O)c1c(NC(C)=O)sc2c(OC)cccc12	-3%	4%	-9%	-1%	-5%	-9%
CC(=O)N1CCc2cc(S(=O)(=O)CCC(=O)N3CCN(c4ccccc4)CC3)ccc21	-10%	-17%	-9%	8%	1.3µM*	-15%
O=C(OC1CCCCC1)c1ccc2c(c1)C1C=CCC1C(C(=O)O)N2 (centres undefined)	·	·	·	·	2.2µM*	·
Cc1nnc2ccc(-c3ccc(NS(=O)(=O)c4ccccc4[N+](=O)[O-])cc3)nn12	-15%[11.6 µM]	?	?	40µM*	·	-31%
Nc1ccc2c(c1)C(=O)c1ccccc1-2	-9%	3%	-8%	8%	·	-17%
